Measured values reported in PubChem BioAssay AID1159580 (chemical genetic matrix, 2015).
About 2,000 (36%) of roughly 5,500 compounds were called active. Inconclusive results (about 18%) are left out. Rule as the data show it: active = normalized growth mostly below about 0.91 (no sharp cut-off); inconclusive = no clear call, values can overlap the other calls; inactive = mostly above about 0.92. This is one part of the list.

Experiment: chemical genetic growth profiling, strain panel (AID 1159580);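 also: tested at 20 µM; growth read once vehicle control cultures reached saturation at 30 °C; 1 = growth at the plate median or of vehicle wells; lower values mean less growth of the strain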
Conditions: growth OD

Measured: normalized growth

CC(C)CCCC(C)[C@H]1CCC2C3CC=C4C[C@@H](O)CC[C@]4(C)C3CC[C@@]21C (some centres undefined)
inactive: S. cerevisiae deletion strains, locus YJR075W, strain HOC1, hits give low values 1.02 | S. cerevisiae deletion strains, locus YKL009W, strain mrt4, hits give low values 0.99 | S. cerevisiae deletion strains, locus YKL068W, hits give low values 1 | S. cerevisiae deletion strains, locus YKL085W, strain MDH1 (second series), hits give low values 0.999 | S. cerevisiae deletion strains, locus YKL085W, strain MDH1, hits give low values 0.999 | S. cerevisiae deletion strains, locus YKL160W, strain elf1, hits give low values 1.01 | S. cerevisiae deletion strains, locus YKL190W, strain CNB1, hits give low values 1.01 | S. cerevisiae deletion strains, locus YKR001C, strain vps1, hits give low values 0.985 | S. cerevisiae deletion strains, locus YKR026C, strain gcn3, hits give low values 0.988 | S. cerevisiae deletion strains, locus YKR091W, strain srl3, hits give low values 0.981 | S. cerevisiae deletion strains, locus YLL001W, strain dnm1, hits give low values 1 | S. cerevisiae deletion strains, locus YLL026W, hits give low values 0.993 | S. cerevisiae deletion strains, locus YLL041C, strain sdh2, hits give low values 0.968 | S. cerevisiae deletion strains, locus YLR027C, strain aat2, hits give low values 0.981 | S. cerevisiae deletion strains, locus YLR039C, strain RIC1, hits give low values 1.02 | S. cerevisiae deletion strains, locus YLR058C, strain SHM2, hits give low values 1.01 | S. cerevisiae deletion strains, locus YLR102C, strain apc9, hits give low values 0.995 | S. cerevisiae deletion strains, locus YLR113W, strain HOG1, hits give low values 1.04 | S. cerevisiae deletion strains, locus YLR221C, strain rsa3, hits give low values 1.08 | S. cerevisiae deletion strains, locus YLR258W, strain gsy2, hits give low values 1 | S. cerevisiae deletion strains, locus YLR262C, strain YPT6 (second series), hits give low values 0.987 | S. cerevisiae deletion strains, locus YLR262C, strain YPT6, hits give low values 1.02 | S. cerevisiae deletion strains, locus YLR268W, strain sec22, hits give low values 0.963 | S. cerevisiae deletion strains, locus YLR320W, strain mms22, hits give low values 1.01 | S. cerevisiae deletion strains, locus YLR330W, strain CHS5, hits give low values 1.02 | S. cerevisiae deletion strains, locus YLR342W, strain FKS1 (second series), hits give low values 1.02 | S. cerevisiae deletion strains, locus YLR342W, strain FKS1, hits give low values 0.968 | S. cerevisiae deletion strains, locus YLR357W, strain rsc2, hits give low values 0.983 | S. cerevisiae deletion strains, locus YLR370C, strain arc18, hits give low values 0.974 | S. cerevisiae deletion strains, locus YLR371W, strain rom2, hits give low values 0.988 | S. cerevisiae deletion strains, locus YLR384C, strain iki3, hits give low values 0.97 | S. cerevisiae deletion strains, locus YLR418C, strain cdc73, hits give low values 1 | S. cerevisiae deletion strains, locus YML016C, strain PPZ1, hits give low values 1.01 | S. cerevisiae deletion strains, locus YML032C, strain rad52, hits give low values 1 | S. cerevisiae deletion strains, locus YML120C, strain ndi1, hits give low values 0.975 | S. cerevisiae deletion strains, locus YML124C, strain tub3, hits give low values 0.999 | S. cerevisiae deletion strains, locus YMR058W, strain fet3, hits give low values 0.972 | S. cerevisiae deletion strains, locus YMR078C, strain ctf18, hits give low values 0.999 | S. cerevisiae deletion strains, locus YMR125W, strain sto1, hits give low values 0.94 | S. cerevisiae deletion strains, locus YMR129W, hits give low values 0.975 | S. cerevisiae deletion strains, locus YMR205C, strain PFK2, hits give low values 1 | S. cerevisiae deletion strains, locus YMR223W, strain ubp8, hits give low values 1.02 | S. cerevisiae deletion strains, locus YMR231W, strain pep5, hits give low values 0.967 | S. cerevisiae deletion strains, locus YMR263W, strain SAP30, hits give low values 1.02 | S. cerevisiae deletion strains, locus YMR307W, strain GAS1, hits give low values 1.04 | S. cerevisiae deletion strains, locus YNL067W, strain RPL9B, hits give low values 1 | S. cerevisiae deletion strains, locus YNL071W, strain lat1, hits give low values 0.966 | S. cerevisiae deletion strains, locus YNL183C, strain NPR1, hits give low values 0.962 | S. cerevisiae deletion strains, locus YNL209W, strain ssb2, hits give low values 0.98 | S. cerevisiae deletion strains, locus YNL233W, strain BNI4, hits give low values 1.02 | S. cerevisiae deletion strains, locus YNL248C, strain rpa49, hits give low values 0.963 | S. cerevisiae deletion strains, locus YNL250W, strain rad50, hits give low values 1.02 | S. cerevisiae deletion strains, locus YNL271C, strain bni1, hits give low values 0.994 | S. cerevisiae deletion strains, locus YNL298W, strain CLA4, hits give low values 0.995 | S. cerevisiae deletion strains, locus YNL307C, strain MCK1, hits give low values 0.987 | S. cerevisiae deletion strains, locus YNL322C, strain KRE1 (second series), hits give low values 0.964 | S. cerevisiae deletion strains, locus YNL322C, strain KRE1, hits give low values 1.01 | S. cerevisiae deletion strains, locus YNR049C, strain mso1, hits give low values 0.981 | S. cerevisiae deletion strains, locus YNR052C, strain pop2, hits give low values 0.99 | S. cerevisiae deletion strains, locus YOL012C, strain htz1 0.694 | S. cerevisiae deletion strains, locus YOL147C, strain pex11, hits give low values 0.99 | S. cerevisiae deletion strains, locus YOR001W, strain rrp6, hits give low values 0.99 | S. cerevisiae deletion strains, locus YOR061W, strain CKA2, hits give low values 1.01 | S. cerevisiae deletion strains, locus YOR069W, strain VPS5, hits give low values 1.01 | S. cerevisiae deletion strains, locus YOR070C, strain gyp1, hits give low values 1.07 | S. cerevisiae deletion strains, locus YOR080W, strain dia2, hits give low values 0.991 | S. cerevisiae deletion strains, locus YOR083W, strain WHI5, hits give low values 1.03 | S. cerevisiae deletion strains, locus YOR106W, strain vam3, hits give low values 0.988 | S. cerevisiae deletion strains, locus YOR136W, strain idh2, hits give low values 0.99 | S. cerevisiae deletion strains, locus YOR144C, strain elg1, hits give low values 0.986 | S. cerevisiae deletion strains, locus YOR184W, strain ser1, hits give low values 0.984 | S. cerevisiae deletion strains, locus YOR231W, strain MKK1, hits give low values 1.03 | S. cerevisiae deletion strains, locus YOR265W, strain rbl2, hits give low values 0.989 | S. cerevisiae deletion strains, locus YOR270C, strain vph1, hits give low values 0.901 | S. cerevisiae deletion strains, locus YOR290C, strain snf2, hits give low values 0.987 | S. cerevisiae deletion strains, locus YOR316C, strain cot1, hits give low values 0.987 | S. cerevisiae deletion strains, locus YPL051W, strain arl3, hits give low values 1.03 | S. cerevisiae deletion strains, locus YPL055C, strain LGE1, hits give low values 1.03 | S. cerevisiae deletion strains, locus YPL078C, strain atp4, hits give low values 0.98 | S. cerevisiae deletion strains, locus YPL106C, strain sse1, hits give low values 0.999 | S. cerevisiae deletion strains, locus YPL240C, strain hsp82, hits give low values 0.985 | S. cerevisiae deletion strains, locus YPL241C, strain CIN2, hits give low values 1.01 | S. cerevisiae deletion strains, locus YPL256C, strain CLN2, hits give low values 1.01 | S. cerevisiae deletion strains, locus YPR119W, strain clb2, hits give low values 0.992 | S. cerevisiae deletion strains, locus YPR141C, strain kar3, hits give low values 0.995 | S. cerevisiae deletion strains, locus YPR163C, strain tif3, hits give low values 0.988 | S. cerevisiae deletion strains, locus YPR167C, strain met16, hits give low values 0.995 | S. cerevisiae deletion strains, strain wtn01, hits give low values 0.972 | S. cerevisiae strains, strain wild type, hits give low values 1
